Consider 40 compounds from PubChem BioAssay (Tox21).

Inconclusive results are not listed. A number with no mark means an inactive call. The source made the active and inactive calls. The call rests on the fitted dose curve; in most records, active means well fitted activation curve with a large enough effect in the repeat runs; inconclusive means weak or mixed curves; inactive means flat fitted curve, though single readings scatter.
On the % scale 0 is the no-effect control and ±100 the full control effect; potency means the concentration at half of the fitted maximal effect.

A short description of the test: A CellTox Green Cytotoxicity Assay to monitor cytotoxicity in HEK293 cells - 24 hour (AID 1224875). Further: nearly all actives have a fitted effect of over 45% in size. The conditions noted are these: CellTox Green fluorescence; series mostly up to 76.8 µM; activity change: at the top concentration. An excerpt: National Center for Advancing Translational Sciences [NCATS]
NIH Chemical Genomics Center [NCGC]
U.S. Environmental Protection Agency [EPA]
National Institutes of Environmental Health Sciences [NIEHS]
National Toxicology Program [NTP]
Cell-based models are critical for drug discovery. Determining the natural cytotoxic effects resulting from test compounds is an essential research activity. A CellTox Green Cytotoxicity Assay to monitor cytotoxicity in real time of continues cell culture during 40 hours of the compound treatment was used to screen Tox21 10K library compounds in Hek293 cells. CellTox Green Cytotoxicity Assay is a nonlytic, homogeneous, biofluorescent method to measure cytotoxicity in cell culture after experimental manipulation. The assay system uses a proprietary asymmetric cyanine dye that is excluded from viable cells but preferentially stains the dead cell's DNA. […] Viable cells produce no appreciable increases in fluorescence. Therefore, the fluorescence signal produced by the binding interaction with dead cell DNA is proportional to cytotoxicity.
The mixture of Hek293 cell suspension and reagents were dispensed at 600cells/6 ul/well in 1536-well tissue culture treated black solid bottom plates using a Multidrop dispenser. After the assay plates were incubated at a 37 C/5% CO2 incubator for 5 hours, 23 nL of compounds dissolved in DMSO, positive and negative controls was transferred to the assay plate by a pintool work station. The plates were incubated at 37 C for 40 hours. The fluorescence intensity were measured at 0h, 8h, 16h, 24h, 32h and 40h time points using ViewLux plate reader during compound treatment.
In the case of `CCC(C)(C)CC`, the “activity change” value is -5.6%.

With `Cc1ncc(CO)c(C=O)c1O`, the “activity change” value is 0.0585% [at 35.3 µM, active compounds read high]. `COc1ccc(S(=O)(=O)N2C(=O)[C@@](c3ccccc3OC)(N3C[C@H](O)C[C@H]3C(=O)N(C)C)c3cc(Cl)ccc32)c(OC)c1`: the “activity change” value is -4.09%. Consider `Cc1ccccc1S(=O)(=O)O`, for which the “activity change” value is 4.28%. Turning to `O=C(c1ccc(F)cc1)C1CCN(CCn2c(=S)[nH]c3ccccc3c2=O)CC1`, the “activity change” value is 5.23% [at 35.3 µM, active compounds read high]. For the compound `CN1CCC(N(Cc2cccs2)c2ccccc2)CC1`, the Potency is 19 µM (active). In the case of `CCCCCCCCCCCCN1CCCCCC1=O`, the “activity change” value is 12.8%.

As to `c1ccc(-c2ccccn2)nc1`, the “activity change” value is 3.43%. For `O=C(O)C(S)C(S)C(=O)O` (stereo not given), the “activity change” value was -17.6% [at 35.3 µM, active compounds read high]. `CCCCCCCC/C=C\CCCCCCCC(=O)OCC`: the “activity change” value was -11.1%. Regarding `O=C(NCC1CN(c2ccc(N3CCOCC3=O)cc2)C(=O)O1)c1ccc(Cl)s1` (stereo not given), the “activity change” value was -12.3% [at 35.3 µM, active compounds read high].

As to `CO[C@@H]1[C@H](OC(=O)/C=C/C=C/C=C/C=C/C(=O)O)CC[C@]2(CO2)[C@H]1[C@@]1(C)O[C@@H]1CC=C(C)C`, the “activity change” value is 1.79%.

`CN(C)CCCN1c2ccccc2Sc2ccccc21`: the “activity change” value is 1.43% [at 35.3 µM, active compounds read high].

As for `C=CCOc1ccccc1OCC(O)CNC(C)C` (stereo not given), the “activity change” value was -1.07% [at 35.3 µM, active compounds read high]. Take `CCCCC1=NC2(CCCC2)C(=O)N1Cc1ccc(-c2ccccc2-c2nn[nH]n2)cc1`: the “activity change” value is -0.723% [at 35.3 µM, active compounds read high]. For `CCOC(=O)NCCOc1ccc(Oc2ccccc2)cc1`, the “activity change” value is -0.639%. In the case of `CCCCCCc1ccc(-c2ccc(C#N)cc2)cc1`, the “activity change” value was -2.84%. As for `CCCCC(=O)OCC(=O)[C@H]1[C@H](C)C[C@H]2[C@@H]3C[C@H](F)C4=CC(=O)C=C[C@]4(C)[C@@]3(F)[C@@H](O)C[C@@]21C`, the “activity change” value was 1.91% [at 35.3 µM, active compounds read high]. Same read-out and setting: next, `O=S(=O)(Oc1ccc(Cl)cc1)c1ccccc1`: 3.75%; `CN1CCN(C(c2ccccc2)c2ccccc2)CC1`: -9.08% [at 35.3 µM, active compounds read high]. As to `CCCCNc1ccc(C(=O)OCCOCCOCCOCCOCCOCCOCCOCCOCCOC)cc1`, the “activity change” value was -1.19% [at 35.3 µM, active compounds read high]. Take `CCCCC/C=C\C/C=C\CCCCCCCC(=O)NC(C)c1ccccc1` (stereo not given): the “activity change” value is 3.94% [at 35.3 µM, active compounds read high]. For the compound `COCC(C)OC(C)=O` (stereo not given), the “activity change” value is 9.58%. With `Nc1ccccc1S(=O)(=O)c1ccccc1`, the “activity change” value was -0.741%. With `CCCn1cnc2c1c(=O)n(CCCCC(C)=O)c(=O)n2C`, the “activity change” value is -8.89% [at 35.3 µM, active compounds read high]. On to `COC(=O)C1=C(C)NC(COC(N)=O)=C(C(=O)OC(C)C)C1c1cccc(Cl)c1Cl` (stereo not given), for which the “activity change” value was 16.4% [at 35.3 µM, active compounds read high]. For `CCc1cc(C2=C(C(=O)O)N(c3ccccc3C(F)(F)F)S(=O)(=O)c3ccccc32)cc2c1OCO2`, the “activity change” value was -0.89%. Turning to `C[C@@H](c1ncncc1F)C(O)(Cn1cncn1)c1ccc(F)cc1F` (stereo not given in full), the “activity change” value was -11.3% [at 35.3 µM, active compounds read high].

`N=c1ccn2c(n1)O[C@H]1[C@H](O)[C@@H](CO)O[C@H]12`: the “activity change” value was -11.4%. In the case of `Cc1cc(N)c2cc(NC(=O)Nc3ccc4nc(C)cc(N)c4c3)ccc2n1`, the “activity change” value is -36.2% [at 35.3 µM, active compounds read high]. In the case of `O=[N+]([O-])c1ccc(NCCO)c(OCCO)c1`, the “activity change” value was -0.163%. As for `Nc1cccc([N+](=O)[O-])c1`, the “activity change” value is 1.76%. Turning to `COS(=O)(=O)C(F)(F)F`, the “activity change” value was -7.36%. `Brc1c2ccccc2c(Br)c2ccccc12`: the activity change is -0.621% [at 6.97 µM, active compounds read high]. Consider `OCCN1CCN(CCCN2c3ccccc3C=Cc3ccccc32)CC1`, for which the “activity change” value was -7.54% [at 35.3 µM, active compounds read high]. For the compound `CC1(c2ccccc2)OC(C(=O)O)=CC1=O` (stereo not given), the “activity change” value was -1.29% [at 35.3 µM, active compounds read high]. With `CCCCCCCCCCCCCCCCOS(=O)(=O)O`, the Potency was 19 µM (active). As for `CCCNCC(O)COc1ccccc1C(=O)CCc1ccccc1` (stereo not given), the “activity change” value is 11.7% [at 35.3 µM, active compounds read high]. Still for that read-out and setting: next, `CC1OC(=O)C(C)OC1=O` (stereo not given): 8.34%.

Take `O=C(Nc1ccc(S(=O)(=O)N2CCOCC2)cc1)c1cc(Cl)ccc1NS(=O)(=O)c1ccc(Cl)s1`: the Potency is 23.9 µM (active).
